Most compounds without a hit are left out; they make up all but 9.3% or so of the library.
ELG1 repair inh = inhibitors of ELG1-dependent DNA repair in HEK293T cells; HEK293T ELG1-luciferase reporter, luminescence, 16 h; DNA damage induced by 5-fluorouridine; Potency, µM (series often up to 46.1 µM), inactives show at the top dose activity change, negative = inhibition, most hits filed as inhibitors; 2.3% of 330,000 active; AID 504467; note: % is set by controls: 0 for no effect and ±100 for the full control effect; nearly all actives have a fitted effect of over 55% in size
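Step one: seed 2,000 cells per well. Step two: pin-transfer compound or DMSO alongside 5-fluorouridine. Step three: incubate 16 hr, 37 °C, 5% CO2. Step four: add ONE-Glo, wait 30 min, read luminescence.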
Rab9 promoter act = activators of Rab9 promoter; Huh7 Rab9 promoter-luciferase reporter, luminescence, 24 h; Potency, µM (top dose mostly 9.22 µM), for the others: top-dose activation, negative = inhibition, hits mostly activators; 2.8% of 320,000 active; note: % of control where 0% means no effect; nearly all actives have a fitted effect of over 60% in size
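Cells were plated at 1500 per well in reduced-serum medium with 10% FBS and left 2 h. Compound in DMSO was then added for 24 h at 37 °C. Reporter signal was read by luminescence after 10 min with luciferase detection reagent.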
ELG1 genotoxic = inducers of genotoxicity in HEK293T ELG1-luciferase cells | HEK293T ELG1-luciferase reporter, luminescence, 16 h | Potency, µM (titrated, usually from 46 µM), inactives show top-dose activity change, positive = activation, most hits filed as activators | 1.3% of 330,000 active | AID 504466; note: % of control where 0% means no effect; nearly all actives have a fitted effect of over 60% in size
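HEK293T cells expressing luciferase-tagged ELG1 were exposed to compound or DMSO vehicle for 16 hr at 37 °C and 5% CO2. Luciferase activity was then measured with ONE-Glo after 30 min at room temperature.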
FLuc modulator = firefly luciferase modulation, counter-screen for miR-21 project. purified FLuc, Km substrates, luminescence inhibition. AID 588342. Potency, µM (series often up to 57.5 µM), for inactives: top-dose activity change, negative = inhibition, actives largely listed as inhibitors. 6.9% of 360,000 active;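 note: plate controls were vehicle for no effect and reference inhibitor for full effect; nearly all actives have a fitted effect of over 55% in size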
Target sequence (P08659 whole entry, looked up): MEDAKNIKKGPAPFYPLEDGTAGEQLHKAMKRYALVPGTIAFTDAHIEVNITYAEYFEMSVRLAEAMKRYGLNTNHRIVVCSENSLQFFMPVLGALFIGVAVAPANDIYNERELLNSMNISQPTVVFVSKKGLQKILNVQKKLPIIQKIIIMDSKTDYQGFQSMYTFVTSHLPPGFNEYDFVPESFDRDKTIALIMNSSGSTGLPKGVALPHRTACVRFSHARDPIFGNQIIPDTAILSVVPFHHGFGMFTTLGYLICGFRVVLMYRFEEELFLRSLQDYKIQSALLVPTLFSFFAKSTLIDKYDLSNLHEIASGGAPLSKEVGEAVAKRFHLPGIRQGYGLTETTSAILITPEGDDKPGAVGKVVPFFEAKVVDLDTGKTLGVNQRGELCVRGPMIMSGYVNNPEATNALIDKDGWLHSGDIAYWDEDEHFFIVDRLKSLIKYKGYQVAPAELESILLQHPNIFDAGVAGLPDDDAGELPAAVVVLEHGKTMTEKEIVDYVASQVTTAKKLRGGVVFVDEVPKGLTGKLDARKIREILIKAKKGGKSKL
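Biochemical qHTS of compounds, final roughly 60 µM downward over six points, against 10 nM purified firefly luciferase using Km concentrations of substrates (10 uM D-luciferin, 10 uM ATP) in Tris acetate pH 7.5 buffer; luminescence output.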
NPC1 promoter act = activates the NPC1 promoter. Huh7 NPC1 promoter luciferase reporter, 24 h. Potency, µM (top dose mostly 9.22 µM), inactives show at the top dose activation, actives largely listed as activators. 2.4% of 320,000 active. AID 485313; note: % of control where 0% means no effect; nearly all actives have a fitted effect of over 60% in size
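Luminescence read-out of NPC1 promoter-driven luciferase in stably transfected Huh7 cells; compounds delivered in DMSO and left 24 h at 37C, 5% CO2, qHTS titration format.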
SMN2 splice up = enhancers of SMN2 splice variant expression; HEK293 SMN2-luciferase splicing reporter, luminescence, 30-36 h; Potency, µM (titrated, usually from 46.1 µM), inactives show at the highest dose activity change, positive = activation, hits mostly activators; 2.8% of 210,000 active; AID 1458; note: % of control where 0% means no effect; nearly all actives have a fitted effect of over 55% in size
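HEK293 cells carry an SMN2 minigene-luciferase reporter in which exon 7 inclusion puts luciferase in frame. Cells were seeded at 2000 cells/well, attached for 10-12 hours, then exposed to compounds for 30-36 hours at 37C before ONE-Glo luminescence.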
Starred values were filed as active, the others as inactive; [ ] = remark or other dose. Calls come from the whole dose curve; as a rule, active = well fitted curve in the direction sought with a large enough effect; inconclusive = small, poorly fitted or top-dose-only effect, or another doubt; inactive = no such curve, though single readings can be large; an effect the other way counts as inactive or inconclusive. Potency is the fitted concentration of half-maximal effect.

Results for O=C(NCc1cccnc1)/C(=C\c1ccc(-c2ccc(Cl)c(Cl)c2)o1)S(=O)(=O)c1ccccc1 ?
ELG1 repair inh: 7.3µM*; Rab9 promoter act: -6%; ELG1 genotoxic: -20%; FLuc modulator: 0%; NPC1 promoter act: -6%; SMN2 splice up: -88%

Results for CS(=O)(=O)c1ccc(Cl)c(NC(=O)CN2CCCC2c2ccc3c(c2)OCCCO3)c1 (configuration not stated) ?
ELG1 repair inh: inconclusive; Rab9 promoter act: -4%; ELG1 genotoxic: -4%; FLuc modulator: 4%; NPC1 promoter act: -1%

What do the screens show for `O=C(Nc1cnc2ccccn2c1=O)c1ccc(Cl)cc1Cl`?
ELG1 repair inh: inconclusive; Rab9 promoter act: 0.28µM*; ELG1 genotoxic: inconclusive; FLuc modulator: 1.7µM*; NPC1 promoter act: 0.32µM*; SMN2 splice up: 1.6µM*

How did COCCNC(=O)c1nc2ccccc2s1 do in these assays?
ELG1 repair inh: inconclusive; Rab9 promoter act: 26%; ELG1 genotoxic: 16%; FLuc modulator: 17µM*; NPC1 promoter act: 0%; SMN2 splice up: 14%

How did O=C(O)c1cc(N/N=C/c2c(O)ccc3ccccc23)ccc1Cl do in these assays?
ELG1 repair inh: inconclusive; Rab9 promoter act: 1.4µM*; ELG1 genotoxic: 15µM*; FLuc modulator: 2.4µM*; NPC1 promoter act: 1.6µM*

Results for C=CCN=C1CC(C)(C)C(C(=O)OC)C(O)=C1C(=O)CCC (configuration not stated) ?
ELG1 repair inh: 1%; Rab9 promoter act: -4%; ELG1 genotoxic: 2%; FLuc modulator: 0%; NPC1 promoter act: 0%; SMN2 splice up: 4%

How did COc1cc(NC(=O)c2csc3c2CCCC3)ncn1 do in these assays?
ELG1 repair inh: inconclusive; Rab9 promoter act: 3.5µM*; ELG1 genotoxic: 4.1µM*; FLuc modulator: 3.4µM*; NPC1 promoter act: 3.5µM*; SMN2 splice up: 13µM*

How did COc1cc2c(cc1OC)CN(c1nc(CN3CCCCC3)nc3sc4c(c13)CCCC4)CC2 do in these assays?
ELG1 repair inh: 23µM*; Rab9 promoter act: -6%; ELG1 genotoxic: -8%; FLuc modulator: -3%; NPC1 promoter act: 0%; SMN2 splice up: -23%

What do the screens show for `Cc1cc(C)cc(NC(=O)Nc2ccc3c(c2)CCC3)c1`?
ELG1 repair inh: inconclusive; Rab9 promoter act: inconclusive; ELG1 genotoxic: 14%; FLuc modulator: -20%; NPC1 promoter act: inconclusive

How did CCOc1ccc(NC(=O)c2ccccc2SC)cc1 do in these assays?
ELG1 repair inh: inconclusive; Rab9 promoter act: inconclusive; ELG1 genotoxic: inconclusive; FLuc modulator: 17µM*; NPC1 promoter act: inconclusive

What do the screens show for `CN(C)S(=O)(=O)c1cc(NC(=O)COC(=O)/C=C/c2ccco2)ccc1Cl`?
ELG1 repair inh: 17%; Rab9 promoter act: -2%; ELG1 genotoxic: 4%; FLuc modulator: inconclusive; NPC1 promoter act: -1%

How did CCC(=O)N1CCc2cc(Br)cc(S(=O)(=O)CCC(=O)NCc3ccc(Cl)cc3)c21 do in these assays?
FLuc modulator: -17%; SMN2 splice up: 1%

How did COc1cccc(/C=N/NC(=O)c2cccc3ccccc23)c1 do in these assays?
ELG1 repair inh: -12%; Rab9 promoter act: -2%; ELG1 genotoxic: -6%; FLuc modulator: -11%; NPC1 promoter act: 10%

Results for COc1cccc(C2=NOC(C(=O)N3CCOCC3)C2)c1 (configuration not stated) ?
ELG1 repair inh: inconclusive; Rab9 promoter act: inconclusive; ELG1 genotoxic: inconclusive; FLuc modulator: 19µM*; NPC1 promoter act: 3.5µM*; SMN2 splice up: 8%

How did O=C(NC(=S)N1CCN(c2ccc(O)cc2)CC1)c1cccs1 do in these assays?
ELG1 repair inh: 13µM*; Rab9 promoter act: -6%; ELG1 genotoxic: 2%; FLuc modulator: -20%; NPC1 promoter act: 9%

Results for Cc1ccccc1C(=O)NCc1ccc2c(c1)CCN2C(=O)c1ccccc1 ?
FLuc modulator: -16%

Results for Cc1ccc(CCN2CC(C(=O)NCCCN3CCC(C)CC3)CC2=O)cc1 (configuration not stated) ?
ELG1 repair inh: inconclusive; Rab9 promoter act: -2%; ELG1 genotoxic: 0%[9.26 µM]; FLuc modulator: -1%; NPC1 promoter act: 1%

Results for Cn1cc(-c2cc(C(=O)O)on2)cn1 ?
ELG1 repair inh: 0%; Rab9 promoter act: -2%; ELG1 genotoxic: 2%; FLuc modulator: 2%; NPC1 promoter act: 0%

How did Cc1ccc(-c2csc(-c3nc(-c4ccc(Br)s4)cs3)n2)cc1 do in these assays?
FLuc modulator: -1%; SMN2 splice up: -1%

What do the screens show for `Cc1ccc(C(=O)NC(c2ccccc2)C(Cl)Cl)cc1` (configuration not stated)?
ELG1 repair inh: 5%; Rab9 promoter act: -1%; ELG1 genotoxic: 0%; FLuc modulator: 21µM*; NPC1 promoter act: 0%; SMN2 splice up: -15%

How did COc1ccc(C(=O)Nc2ccccc2C(=O)Nc2ccccc2C(=O)O)cc1 do in these assays?
ELG1 repair inh: -3%; Rab9 promoter act: 2.8µM*; ELG1 genotoxic: 2%; FLuc modulator: 0.48µM*; NPC1 promoter act: 3.2µM*

What do the screens show for `CC(Oc1cccc(Cl)c1)C(=O)Nc1cc(S(=O)(=O)N2CCCCC2)ccc1N1CCOCC1` (configuration not stated)?
ELG1 repair inh: inconclusive; Rab9 promoter act: -4%; ELG1 genotoxic: inconclusive; FLuc modulator: 15%; NPC1 promoter act: -1%

Results for CCOC(=O)c1sc(NC(=O)c2nc(SC)ncc2Cl)c(C(=O)OCC)c1C ?
FLuc modulator: -1%; SMN2 splice up: -6%

What do the screens show for `COc1ccc(COc2ccc3c(C)cc(=O)oc3c2)cc1`?
ELG1 repair inh: inconclusive; Rab9 promoter act: inconclusive; ELG1 genotoxic: 9.2µM*; FLuc modulator: 5.4µM*; NPC1 promoter act: 2.2µM*

What do the screens show for `Cc1nn(-c2ccccc2)c(N2CCCC2)c1/C=N/O`?
ELG1 repair inh: -21%; Rab9 promoter act: -3%; ELG1 genotoxic: -9%; FLuc modulator: 3%; NPC1 promoter act: 0%; SMN2 splice up: 7%

What do the screens show for `Cc1ccc(OCCn2c(Br)nc3c2c(=O)n(C)c(=O)n3C)cc1`?
ELG1 repair inh: 5.2µM*; Rab9 promoter act: -16%; ELG1 genotoxic: 1%; FLuc modulator: 7%; NPC1 promoter act: -11%; SMN2 splice up: -87%
